Reference: the supplement of paper PMC6897291

System: RIVA
Experiment: growth inhibition by drug plus 177Lu-lilotomab satetraxetan (1 - RLU/untreated control) (fraction); higher = stronger inhibition
Conditions: 177Lu-lilotomab satetraxetan 0.5 ug/ml
Procedure: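 RIVA (RI-1) ABC-DLBCL cells were pretreated or not for 18 h with 0.5 ug/ml 177Lu-lilotomab satetraxetan (600 MBq/mg), washed and seeded (3000 cells/well) on 384-well plates pre-printed with the Selleck Cambridge Cancer Compound library. Viability was read by RealTime-Glo luminescence on days 3-6 after seeding. Effect = 1 - RLU/mean RLU of the 48 untreated no-drug control wells per plate; Bliss score = (M-E)/(1-Fa).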

| SMILES | growth inhibition by drug plus 177Lu-lilotomab satetraxetan (10 nM, time (day): 3) | growth inhibition by drug plus 177Lu-lilotomab satetraxetan (10 nM, time (day): 4) | growth inhibition by drug plus 177Lu-lilotomab satetraxetan (10 nM, time (day): 5) | growth inhibition by drug plus 177Lu-lilotomab satetraxetan (10 nM, time (day): 6) | growth inhibition by drug plus 177Lu-lilotomab satetraxetan (100 nM, time (day): 3) | growth inhibition by drug plus 177Lu-lilotomab satetraxetan (100 nM, time (day): 4) | growth inhibition by drug plus 177Lu-lilotomab satetraxetan (100 nM, time (day): 5) | growth inhibition by drug plus 177Lu-lilotomab satetraxetan (100 nM, time (day): 6) |
| --- | --- | --- | --- | --- | --- | --- | --- | --- |
| COc1cc2ncnc(Nc3ccc(F)c(Cl)c3)c2cc1OCCCN1CCOCC1 [Gefitinib (Iressa)] | 0.402 | 0.522 | 0.546 | 0.553 | 0.408 | 0.485 | 0.503 | 0.494 |
| Nc1ccccc1NC(=O)c1ccc(CNC(=O)OCc2cccnc2)cc1 [Entinostat (MS-275, SNDX-275)] | 0.486 | 0.568 | 0.585 | 0.591 | 0.604 | 0.62 | 0.628 | 0.595 |
| COc1cc2nccc(Oc3ccc(NC(=O)NC4CC4)c(Cl)c3)c2cc1C(N)=O [E7080 (Lenvatinib)] | 0.331 | 0.478 | 0.485 | 0.496 | 0.364 | 0.44 | 0.454 | 0.461 |
| Fc1cc(-c2cccc3ncc(-c4cnn(C5CCNCC5)c4)nc23)cc(F)c1CN1CCOCC1 | 0.548 | 0.579 | 0.59 | 0.593 | 0.571 | 0.589 | 0.6 | 0.592 |
| COc1cc2c(cc1OC)CN(CCc1ccc(NC(=O)c3cccc4c(=O)c5cccc(OC)c5[nH]c34)cc1)CC2 [Elacridar] | 0.3 | 0.468 | 0.491 | 0.503 | 0.263 | 0.407 | 0.424 | 0.403 |
